Screens (PubChem)
Tat export inh: blocks Tat-dependent protein export in E. coli; E. coli MC4100 TorA-mCherry Tat export, fluorescence; inhibition, % at 10 µM; 340,000 tested, 0.036% active; AID 488895;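 active means mean replicate inhibition at least 50% and at least half of replicates individually reaching 50%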;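 further: exported cargo escapes ClpAP degradation while cytoplasmic cargo is degraded and loses fluorescence; 0% = median of neutral control wells and 100% = median of NaSCN control wells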
phage Ecoli inh: E. coli growth loss with phage present; 360,000 tested, 0.26% active; inhibition, % at 11.9 µM; growth absorbance; in the data active means inhibition above about 11%
p-CIP stab down: compounds decreasing mouse p/CIP protein stability; Q05BA5; F442A p/CIP-EGFP cells, EGFP fluorescence, 16 h; decrease of EGFP signal, % at 10 µM; 290,000 tested, 0.01% active;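 active means EGFP signal decrease of at least 30% at 10 µM or well 3 SD below plate mean, unless failing retest; inactive means the rest, including hits failing retest or dose response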
Target sequence (Q05BA5 1-1403): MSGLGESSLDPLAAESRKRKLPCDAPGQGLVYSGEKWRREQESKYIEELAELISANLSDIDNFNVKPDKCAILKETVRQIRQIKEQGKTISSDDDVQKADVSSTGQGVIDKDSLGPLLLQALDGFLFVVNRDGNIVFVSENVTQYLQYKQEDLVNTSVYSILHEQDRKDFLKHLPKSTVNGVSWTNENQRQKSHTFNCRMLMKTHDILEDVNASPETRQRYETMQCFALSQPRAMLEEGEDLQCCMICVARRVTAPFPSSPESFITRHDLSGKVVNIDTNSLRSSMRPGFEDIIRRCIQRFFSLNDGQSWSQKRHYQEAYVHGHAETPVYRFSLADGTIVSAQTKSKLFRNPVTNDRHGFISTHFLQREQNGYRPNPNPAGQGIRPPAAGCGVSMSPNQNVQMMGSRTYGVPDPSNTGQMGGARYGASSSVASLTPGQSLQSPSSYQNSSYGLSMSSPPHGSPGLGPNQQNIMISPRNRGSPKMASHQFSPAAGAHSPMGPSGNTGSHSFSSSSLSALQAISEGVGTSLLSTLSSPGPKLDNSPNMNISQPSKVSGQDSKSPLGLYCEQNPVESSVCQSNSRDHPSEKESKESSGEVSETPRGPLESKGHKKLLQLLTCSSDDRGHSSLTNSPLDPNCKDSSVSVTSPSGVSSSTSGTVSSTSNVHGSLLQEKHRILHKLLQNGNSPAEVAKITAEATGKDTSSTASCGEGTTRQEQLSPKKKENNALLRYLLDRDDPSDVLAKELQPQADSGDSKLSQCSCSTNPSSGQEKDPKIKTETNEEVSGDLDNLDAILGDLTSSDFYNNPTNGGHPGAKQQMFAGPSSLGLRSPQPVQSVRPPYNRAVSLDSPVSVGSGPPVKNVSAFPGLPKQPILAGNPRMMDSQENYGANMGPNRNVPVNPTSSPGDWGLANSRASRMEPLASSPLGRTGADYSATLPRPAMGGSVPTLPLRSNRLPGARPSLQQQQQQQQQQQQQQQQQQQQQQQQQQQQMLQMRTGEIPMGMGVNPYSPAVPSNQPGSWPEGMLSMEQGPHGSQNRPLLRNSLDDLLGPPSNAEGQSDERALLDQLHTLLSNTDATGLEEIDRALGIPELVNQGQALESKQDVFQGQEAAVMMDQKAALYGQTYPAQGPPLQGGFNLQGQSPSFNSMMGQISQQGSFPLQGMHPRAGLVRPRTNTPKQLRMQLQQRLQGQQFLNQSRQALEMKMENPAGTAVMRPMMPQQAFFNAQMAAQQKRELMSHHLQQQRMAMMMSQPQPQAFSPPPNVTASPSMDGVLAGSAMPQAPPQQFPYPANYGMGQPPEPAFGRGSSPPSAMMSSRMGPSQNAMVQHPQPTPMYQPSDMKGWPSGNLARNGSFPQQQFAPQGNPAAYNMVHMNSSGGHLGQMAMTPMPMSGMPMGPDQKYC
E coli growth-1: blocks Escherichia coli growth; OD600, 23 h; active compounds read low; OD600 absorbance (concentration not given with the values); 330,000 tested, 0.21% active; AID 1053175;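 active means OD600 absorbance below the run mean of sample wells minus 3.6 SD, in any replicate, cut at about 0.56 in these data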
AddAB inh: less growth of phage-infected E. coli with AddAB | E. coli expressing H. pylori AddAB, absorbance growth | inhibition, % at 11.9 µM | 330,000 tested, 0.29% active | AID 435030; in the data active means inhibition above about 12%;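 further: 0% = vehicle wells of infected cells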
E coli growth-2: counter-screen for AddAB inhibitors: E. coli growth inhibition; E. coli V3065 growth, OD600 absorbance, 18 h; inhibition, % at 11.9 µM; 330,000 tested, 0.27% active;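 active means inhibition above the campaign's mean inhibition across all tested compounds plus 3 SD, cut at about 9.9% in these data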;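 further: uninfected addAB+ strain grown without phage in ampicillin broth; 0% = DMSO wells and 100% = ciprofloxacin 0.95 µg/ml wells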
AddAB confirm: growth loss of T4-infected E. coli expressing H. pylori AddAB, confirmed. inhibition, % at 11.9 µM. E. coli V3065 expressing H. pylori AddAB, T4 phage, OD; T4 phage with gene 2 nonsense mutations. 880 tested, 64% active. AID 488942. shares compounds with AddAB inh;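 active means mean inhibition above a set limit taken from the earlier primary screen, cut at about 13% in these data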;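 further: higher means less bacterial growth since AddAB block lets phage replicate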
RecBCD counter: counter-screen: growth loss of RecBCD+ E. coli with mutant T4 phage | shares compounds with AddAB inh | E. coli V66 + mutant T4 phage, OD growth | inhibition, % at 11.9 µM | 880 tested, 73% active;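 active means mean inhibition above the mean of solvent-only control wells plus 3 SD, cut at about 4% in these data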;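 further: optical density read after an 18 h incubation at 37 °C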
bact viab count: reduces bacterial viability, AddAB inhibitor counter-screen; shares compounds with AddAB inh; absorbance (AddAB counterscreen); inhibition, % at 11.9 µM; 880 tested, 35% active; AID 488956; in the data active means inhibition above about 25%
RecBCD conf: confirmation: growth loss of phage-infected RecBCD+ E. coli (RecBCD inhibitor screen). shares compounds with phage Ecoli inh. E. coli V66 + T4 2- phage, growth OD. 890 tested, 45% active. inhibition, % at 11.9 µM. AID 651982;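 active means mean inhibition over triplicates exceeding the hit threshold derived in the original primary screen, cut at about 11% in these data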
Ecoli viability: bacterial viability inhibition counter-screen for RecBCD; AID 651983; shares compounds with phage Ecoli inh; inhibition, % at 11.9 µM; 890 tested, 29% active; E. coli viability, absorbance (OD) growth; in the data active means inhibition above about 20%;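 further: E. coli strain V66 grown with compound alone and no phage infection; 0% = bacteria with DMSO vehicle only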
AddAB phage OD: growth loss of phage-infected AddAB E. coli, RecBCD counter-screen; inhibition, % at 11.9 µM; E. coli expressing H. pylori AddAB + T4 phage, OD growth; gene 2 mutant T4, recBCD-deleted host; 890 tested, 45% active; shares compounds with phage Ecoli inh;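 active means mean inhibition above the solvent-only control wells' mean plus 3 SD, cut at about 22% in these data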;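 further: higher means less bacterial growth from phage killing when AddAB is blocked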
Active calls of the source: *. Most compounds without a hit are left out; they make up all but 0.51% or so of the library.

What do the screens show for `CC(C)COc1ccc(S(=O)(=O)n2cc(F)c(=O)[nH]c2=O)cc1`?
Tat export inh: -4.3; phage Ecoli inh: 6.5; p-CIP stab down: -8.9; E coli growth-1: 0.665; AddAB inh: 12.9*; E coli growth-2: 6.9; AddAB confirm: 3.5; RecBCD counter: 2.1; bact viab count: 4.3

Results for CC[C@]12CCCN3CCc4c(n(c5ccccc45)C(=O)C1)C32 (stereo partly specified) ?
p-CIP stab down: -19.7; E coli growth-1: 0.657; AddAB inh: -4.4; E coli growth-2: -2.3

What do the screens show for `COc1ccc(OC)c(NC(=O)Nc2nnc(N3CCCCC3C)s2)c1` (stereo unspecified)?
Tat export inh: 2.1; phage Ecoli inh: 12.7*; p-CIP stab down: -7.6; E coli growth-1: 0.694; AddAB inh: 12.9*; E coli growth-2: 13.5*; AddAB confirm: 1.5; RecBCD counter: 17.2*; bact viab count: -1.8; RecBCD conf: 10.3; Ecoli viability: 12.1; AddAB phage OD: -4.6

How did c1c[nH]c(CN2CCN(Cc3ncc[nH]3)CC2)n1 do in these assays?
Tat export inh: -10.2; phage Ecoli inh: 2.1

How did COc1cc2c(cc1OC)CN(C(=O)CSc1nc3[nH]ncc3c(=O)n1-c1ccccc1)CC2 do in these assays?
p-CIP stab down: -7.6; E coli growth-1: 0.781; AddAB inh: 2.6; E coli growth-2: 0.8

How did CCn1ccc(C(=O)NC2C(=O)N3C(C(=O)O)=C(C)CSC23)n1 (stereo unspecified) do in these assays?
Tat export inh: -4.8; phage Ecoli inh: 1.4; p-CIP stab down: 0.3; E coli growth-1: 0.718; AddAB inh: 1.4; E coli growth-2: 1.1

Results for CC(=O)C(C(c1ccccc1)N1CCCc2ccccc21)N1CCOCC1 (stereo unspecified) ?
Tat export inh: 0.0; phage Ecoli inh: -0.4; E coli growth-1: 0.672

What do the screens show for `C=Cc1cnc([N+](=O)[O-])n1C`?
phage Ecoli inh: 28.5*; RecBCD conf: 19.0*; Ecoli viability: 21.4*; AddAB phage OD: 97.2*

How did Cc1ccc(-c2[nH]c3cc(C(N)=O)ccc3c(=O)c2O)cc1 do in these assays?
Tat export inh: -8.7; phage Ecoli inh: 3.2; p-CIP stab down: -11.5; AddAB inh: 1.6; E coli growth-2: -4.1

How did CCC1C(O)CC2CCN3C(=O)CCCC1C23 (stereo unspecified) do in these assays?
E coli growth-1: 0.681

How did O=c1[nH]c(=O)n([C@H]2C[C@H](O)[C@@H](CO)O2)cc1I do in these assays?
Tat export inh: 13.4; phage Ecoli inh: 10.0; AddAB inh: 3.3; E coli growth-2: 4.3

What do the screens show for `Cc1c(-c2ccc(F)cc2)[n+](=O)c(-c2ccc(F)cc2)c(C)n1[O-]`?
Tat export inh: -0.7; phage Ecoli inh: -0.9; p-CIP stab down: 1.5; E coli growth-1: 0.675; AddAB inh: 3.1; E coli growth-2: 1.9

What do the screens show for `COc1c(N2CCN(C(=S)NC3CC4CCC3C4)C(C)C2)c(F)cc2c(=O)c(C(=O)O)cn(C3CC3)c12` (stereo unspecified)?
Tat export inh: 63.8*; phage Ecoli inh: 98.8*; p-CIP stab down: 2.0; E coli growth-1: 0.092*; AddAB inh: 98.6*; E coli growth-2: 99.2*; AddAB confirm: 101.7*; RecBCD counter: 101.0*; bact viab count: 100.6*; RecBCD conf: 101.5*; Ecoli viability: 103.3*; AddAB phage OD: 102.9*

Results for COc1ccc(NC(=O)CSc2nc3ncccc3[nH]2)cc1OC ?
Tat export inh: -9.3; phage Ecoli inh: 5.5; p-CIP stab down: -3.0; E coli growth-1: 0.703; AddAB inh: 12.5*; E coli growth-2: 3.3; AddAB confirm: -2.2; RecBCD counter: 3.8; bact viab count: 0.6

What do the screens show for `O=C1CC(c2nc3ccccc3[nH]2)CN1c1cccc(C(F)(F)F)c1` (stereo unspecified)?
Tat export inh: 6.5; phage Ecoli inh: 27.5*; p-CIP stab down: -0.4; E coli growth-1: 0.697; AddAB inh: -0.4; E coli growth-2: 0.4; RecBCD conf: 1.8; Ecoli viability: 1.1; AddAB phage OD: -0.3

What do the screens show for `CCCCC(=O)NC(c1ccc(OC)c(OC)c1)c1c(O)ccc2ccccc12` (stereo unspecified)?
Tat export inh: 4.2; p-CIP stab down: 1.2; E coli growth-1: 0.653; AddAB inh: 1.3; E coli growth-2: -1.2

What do the screens show for `COc1cccc(C(=O)Nc2nnc(-c3cccs3)o2)c1`?
Tat export inh: 5.4; phage Ecoli inh: 3.0; p-CIP stab down: -23.2; E coli growth-1: 0.565; AddAB inh: 12.5*; E coli growth-2: -1.7; AddAB confirm: 9.5; RecBCD counter: 5.7*; bact viab count: 0.4

How did NC(=S)N/N=C/c1ncc(C(F)(F)F)cc1Cl do in these assays?
Tat export inh: -4.1; p-CIP stab down: -0.6; AddAB inh: 23.3*; E coli growth-2: 18.3*; AddAB confirm: 17.7*; RecBCD counter: 17.7*; bact viab count: 17.6

What do the screens show for `CCN1/C(=C/c2ccc3cc(C)ccc3[n+]2CC)Sc2cc(C)c(C)cc21`?
Tat export inh: -8.3; phage Ecoli inh: 12.0*; p-CIP stab down: -288.5; E coli growth-1: 0.25*; RecBCD conf: 9.7; Ecoli viability: 9.1; AddAB phage OD: 26.7*

How did O=C(NNC(=O)c1cc2ccccc2cc1O)Nc1ccc(F)cc1F do in these assays?
Tat export inh: 0.6; phage Ecoli inh: 11.1*; p-CIP stab down: 5.6; E coli growth-1: 0.707; AddAB inh: 11.9; E coli growth-2: 7.5; RecBCD conf: 1.6; Ecoli viability: 4.8; AddAB phage OD: 1.6

How did CC(C)c1ccc(NC(=O)CSc2nc3ncccc3[nH]2)cc1 do in these assays?
Tat export inh: 17.7; phage Ecoli inh: 8.4; p-CIP stab down: 0.3; E coli growth-1: 0.679; AddAB inh: 2.7; E coli growth-2: 3.0
